TDP1 cell CPT – qHTS for Inhibitors of human tyrosyl-DNA phosphodiesterase 1 (TDP1): qHTS in cells in presence of CPT; chicken DT40 Tdp1-/-;hTDP1 cells + 20 nM CPT, ATP luminescence, 48 h; Potency, µM (series often up to 46.2 µM), without a hit: at the top dose activity change, negative = growth inhibition, most hits filed as inhibitors; actives 12% (n = 420,000); AID 686979, 2013; further: potency means the concentration at half of the fitted maximal effect; on the % scale 0 is the no-effect control and ±100 the full control effect; nearly all actives have a fitted effect of over 55% in size
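Chicken DT40 Tdp1-/- cells complemented with human TDP1, 400 cells/well, exposed to compounds plus 20 nM camptothecin for at least 48 h at 37 C; viability read as ATP content by CellTiter-Glo luminescence.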
SW480 rerep – A quantitative high throughput screen for small molecules that induce DNA re-replication in SW480 colon adenocarcinoma cells | SW480 DNA re-replication, Hoechst DNA content imaging, 48 h | Potency, µM (top dose mostly 46.1 µM), without a hit: at the top dose re-replication activation, usual class: activators | actives 1.8% (n = 340,000) | AID 624297, 2012; further: potency means the concentration at half of the fitted maximal effect; % of control where 0% means no effect; nearly all actives have a fitted effect of over 55% in size
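Treated cells incubate 48 hr (37 C, 5% CO2), are stained 40 min with Hoechst, and nuclear fluorescence is enumerated; a rise in nuclei with high DNA signal marks re-replication.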
TDP1 cell noCPT – qHTS for Inhibitors of human tyrosyl-DNA phosphodiesterase 1 (TDP1): qHTS in cells in absence of CPT; DT40 Tdp1-/- hTDP1 cells, no CPT, ATP luminescence, 48 h; Potency, µM (highest dose often 46.2 µM), for inactives: top-dose activity change, negative = growth inhibition, usual class: inhibitors; actives 15% (n = 420,000); further: potency means the concentration at half of the fitted maximal effect; on the % scale 0 is the no-effect control and ±100 the full control effect; nearly all actives have a fitted effect of over 55% in size
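A cellular qHTS used chicken DT40 cells lacking endogenous Tdp1 but carrying stably transfected human TDP1. Compounds were applied without camptothecin, and cell growth kinetics were judged by ATP-dependent luminescence after ≥48 hr.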
IL1B secr inh – qHTS for Inhibitors of Inflammasome Signaling: IL-1-beta AlphaLISA Primary Screen. activity change, % at 57.5 µM. THP-1 LPS/ATP IL-1B secretion, AlphaLISA, 16 h; stronger effect = lower value. actives 4.7% (n = 360,000); in the data active means activity change below about -50%; inconclusive means mostly about -30% to -49%; further: on the % scale 0 is the no-effect control and ±100 the full control effect
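THP-1 cells pretreated 1 hr with compounds (up to 57.5 uM final), then stimulated with LPS (250 ng/mL final) plus ATP (1.25 mM final); secreted IL-1B measured by AlphaLISA after 16 hr, decreased signal indicating inhibition.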
Chronic BCR inh – qHTS Assay to Find Inhibitors of Chronic Active B-Cell Receptor Signaling; AID 493014, 2011; actives 0.05% (n = 340,000); ABC-DLBCL IkBa-CBG/CBR reporter, luminescence ratio, 4 h; Potency, µM (highest dose often 46.1 µM), inactives show at the top dose activity change, negative = inhibition, hits mostly inhibitors; active means well fitted inhibition curve with a large enough effect in the signal ratio, with a control signal flat, not every such curve was filed as active; inconclusive means small, poorly fitted or top-dose-only effect, or effect the other way, or a change in a side signal; the % refers to the signal ratio;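 further: potency means the concentration at half of the fitted maximal effect; plate controls were basal doxycycline-induced cells for no effect and cells given 10 µM MG132 for full effect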
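Concentration-response series (up to 46 uM) were applied to TMD8 dual-reporter cells for 4 h at 37C with doxycycline. Green/red ratio, after filter-overlap correction, defined %Activity; red signal alone was normalised to basal cells and zero luminescence.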
MCF10A rereplic – A quantitative high throughput screen for small molecules that induce DNA re-replication in MCF 10a normal breast cells | MCF 10A DNA re-replication, Hoechst nuclear intensity, 48 h | Potency, µM (doses to about 46.1 µM), for the others: at the top dose activity, positive = re-replication, most hits filed as activators | actives 2.9% (n = 350,000) | AID 624296, 2012; further: potency means the concentration at half of the fitted maximal effect; % of control where 0% means no effect; nearly all actives have a fitted effect of over 50% in size
The depositor's hits bear a star; u = inconclusive; x = no result shown; [ ] = remark or other dose. Sampled rows, rich in hits. Any-hit rate of the full collection: about 19%. Unless noted, the call rests on the fitted dose curve; in most records, active means well fitted curve in the direction sought with a large enough effect; inconclusive means small, poorly fitted or top-dose-only effect, or another doubt; inactive means no such curve, though single readings can be large; an effect the other way counts as inactive or inconclusive.

SMILES | TDP1 cell CPT | SW480 rerep | TDP1 cell noCPT | IL1B secr inh | Chronic BCR inh | MCF10A rereplic
O=S(=O)(c1cnc2ccccc2c1)N1CCN(c2nc(-c3cccs3)nc3ccccc23)CC1 | -26% | x | -21% | x | x | x
COc1ccc(NC(=O)c2ccc(S(=O)(=O)N3CCOCC3)o2)cc1 | -4% | -5% | -3% | 0 | 11% | u
CCOC(=O)c1c(-c2ccccc2)oc2ccc(N(C(C)=O)S(=O)(=O)c3ccc(C)cc3)cc12 | 8.2µM* | x | 10µM* | x | x | x
COc1ccccc1OCC(O)CO (configuration not stated) | 2% | -72% | -3% | 2 | 4% | 12%
CCCCNc1nc2c(c(=O)n(C)c(=O)n2C)n1CCC | u | -17% | u | 10 | 2% | 3%
CCCCc1c(-c2ccccc2OC)ncn1CCc1cccc(Cl)c1 | 16µM* | x | 21µM* | -25 | x | x
Cc1cc(C)n2nc(C(=O)OCC(=O)N(C)C3CCCCC3)nc2n1 | 15% | u | 8% | 4 | -4% | 3%
O=C(Nc1ccccc1)C1=C[C@@H](c2ccc(C(F)(F)F)cc2)C[C@@H](OCc2ccc(CO)cc2)O1 | 23µM* | u | 18µM* | -22 | u | u
COc1cc2c(cc1OC)CN(C(=O)c1cccc([N+](=O)[O-])c1)CC2 | 26µM* | -3% | u | -8 | -4% | -1%
CCOc1ccc(C(=O)Nc2ccc(N3CCN(C)CC3)cc2)cc1Br | u | u | 29µM* | -52* | 0% | u
Cc1nc(SCC(=O)NC2(C#N)CCCC2)n(CC(C)C)c1C | -22% | u | u | -4 | u | 2%
CCn1c(CNc2ccc(Cl)cc2)nnc1SCC(=O)OC1CCCCC1 | -29% | 2% | u | -10 | u | 13µM*
COc1cc(-c2nc(-c3ccc4c(c3)-c3ccccc3S4(=O)=O)c(-c3ccccc3)[nH]2)cc(OC)c1O | 6.5µM* | 17% | 16µM* | u | u | u
CN1CCN(C(=O)c2ccc3c(=O)n(Cc4ccc(Cl)cc4)c(=S)[nH]c3c2)CC1 | 21µM* | u | u | -1 | 5% | 29%
C[C@H]1CCCCO[C@@H](CN(C)C(=O)NC2CCCCC2)[C@@H](C)CN([C@@H](C)CO)C(=O)c2cc(NC(=O)Cc3ccccc3)ccc2O1 | -9% | x | 18µM* | -22 | x | x
CCCN(CCC)CCCNC(=O)C1CCN(c2nc3ccc(CC)cc3s2)CC1 | 5.8µM* | x | 5.2µM* | x | x | x
CCCCCCCCN1C(=O)[C@H](CC(=O)N2CCN(C(=O)C3CC3)CC2)C[C@@]2(C(=O)OC)CC(C)(C)CC=C12 | 15µM* | x | 15µM* | -60* | x | x
CCCCCCCCCCCCC(=O)N1CCCC[C@H]1CNC(=O)[C@@H](N)CCCCN | 13µM* | x | 21µM* | x | x | x
COc1ccc(S(=O)(=O)Nc2ncccn2)cc1 | -3% | -2% | -11% | -7 | 2% | -3%
Cn1cc(/C=C/c2cc[n+](C)cc2)c2cc(Cl)ccc21 | 0.65µM* | 11µM* | 0.73µM* | -60* | u | 13µM*
O=C(Nc1ccccc1)c1cnc(-c2ccccc2)nc1-c1ccccc1 | u | 13µM* | -14% | 6 | 1% | u
O=C1CC(N2CCN(c3ccc(O)cc3)CC2)C(=O)N1c1ccc2c(c1)OCO2 (configuration not stated) | 0% | -2% | -12% | 11 | 3% | -2%
O=S(=O)(c1ccc(N2CC=C(c3ccccc3)CC2)nc1)N1CCCC1 | 16µM* | u | 18µM* | -93* | -12% | 23µM*
COc1ccc(-n2c(O)c(/C=N/NS(=O)(=O)c3ccc(C)cc3)c3ccccc3c2=O)cc1OC | 18µM* | 2% | 16µM* | 20 | 4% | u
CCOC(=O)C1CCCN(C(=O)C2(c3ccc(Cl)cc3)CCCC2)CC1 (configuration not stated) | u | x | u | 16 | x | x
SMILES | TDP1 cell CPT | SW480 rerep | TDP1 cell noCPT | IL1B secr inh | Chronic BCR inh | MCF10A rereplic
CCOC(=O)c1cccc(NC(=O)Nc2c(C)n(C)n(-c3ccccc3)c2=O)c1 | 0% | x | -6% | x | x | x
Cc1ccc(S(=O)(=O)NCCC(=O)Nc2ccc(Cl)c(Cl)c2)cc1 | u | -3% | 16µM* | -10 | -1% | u
CCOC(=O)/C(=C\c1ccc(N2CCC(c3ccccc3)=N2)cc1)C(C)=O | u | 1.5µM* | u | u | x | 1.5µM*
C#CCOCCOCCOCCNc1nc(N2CCN(C(=O)[C@H](C(C)C)n3cc(CCO)nn3)CC2)nc(N2CCN(C(=O)[C@H]([C@@H](C)CC)n3cc(CCC(=O)O)nn3)CC2)n1 | -2% | u | -1% | -6 | x | 7%
COc1ccc(CCNC(=O)c2cc(-c3ccncc3)nc3ccc(S(=O)(=O)N4CCOCC4)cc23)cc1OC | -20% | u | -3% | 2 | -2% | 3%
Cn1c(=O)cc(SCC(=O)NCc2ccc(F)cc2)c2ccccc21 | u | 15% | 12µM* | -17 | u | 15µM*
Cc1ccc(NC(=S)NNC(=S)Nc2ccc(C)cc2)cc1 | 6.5µM* | -5% | 2.3µM* | -1 | x | 25%
CN(C)/C=C1\C=Cc2ccccc21 | u | x | 13µM* | x | x | x
O=C1CC(c2ccccc2)Cc2[nH]c(=O)c(-c3nc(-c4ccc(Cl)c(Cl)c4)cs3)cc21 (configuration not stated) | 3.3µM* | x | 2.3µM* | x | x | x
O=C(N/N=C/c1ccccn1)c1cc(-c2ccncc2)nc2ccccc12 | u | -3% | u | -24 | u | u
CCCCC(C(=O)OCC)C(N)Cc1ccc(F)cc1 (configuration not stated) | u | -98% | u | -10 | -8% | 17%
CO[C@H]1[C@H](NC(=O)c2ccco2)c2ccccc2C12CCN(Cc1cccn1-c1ccccn1)CC2 | 11%[9.04 µM] | x | -4% | x | x | x
CN(Cc1ccc(F)cc1)C(=O)c1cccc(NS(=O)(=O)c2ccccc2)c1 | -12% | -3% | 2% | 6 | -1% | -2%
COc1cccc(NC(=O)COC(=O)CCC(=O)c2cccs2)c1 | -8% | -3% | -7% | 0 | -2% | 11%
OCC(CO)c1cnnc2ccccc12 | -5% | -2% | -12% | 3 | x | -6%
